VACV mCherry inh: qHTS for Stage-Specific Inhibitors of Vaccinia Orthopoxvirus: mCherry Reporter Primary qHTS; Vaccinia virus mCherry reporter infection, fluorescence; Potency, µM (highest dose often 36.5 µM), usual class: inhibitors; 0.63% of 310,000 active; calls by dose curve; tested in A549 cells; further: nearly all actives have a fitted effect of over 35% in size
Marburg entry inh: qHTS for inhibitors of binding or entry into cells for Marburg Virus; Potency, µM (highest dose often 37.8 µM), actives largely listed as inhibitors; 1.8% of 300,000 active; Marburg virus pseudotyped entry inhibition, cell reporter; calls by dose curve; tested in HEK293 cells
HCMV inh: qHTS Assay for inhibitors of the human cytomegalovirus (HCMV); HFF cells, HCMV-luciferase reporter, 72 h; stronger effect = lower value; activity change, negative = inhibition, % at 57.5 µM; 4.5% of 410,000 active; AID 1259415, 2018; in the data active means activity change below about -60%; inconclusive means no clear call, values can overlap the other calls; inactive means above about -39%
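Two compound doses tested in HFFs infected with HCMV-luciferase, MOI 1 PFU/cell, 72 h at 37C. Lysate luminescence read with OneGlo; data normalized against buffer-only and 10uM Salinomycin inhibitor controls.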
HCV inhibitor: qHTS Assay for Inhibitors of Hepatitis C Virus (HCV). AID 651820, 2012. 3.4% of 340,000 active. Potency, µM (series often up to 41.8 µM), usual class: inhibitors. Huh7.5.1 HCVcc-Cre infection, luciferase reporter, 44 h; active means well fitted inhibition curve with a large enough effect; inconclusive means small, poorly fitted or top-dose-only effect, or another doubt; inactive means no such curve, though single readings can be large or run the other way
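Cells seeded at 1,000/well and cultured 4 h, then compounds added followed by HCVcc-Cre virus (~0.5 moi). After 44 h further culture, luciferase substrate was added, plates held 15 min at room temperature, and luminescence read for 15 sec.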
Lassa entry inh: qHTS for Inhibitors of binding or entry into cells for Lassa Virus. Lassa virus pseudotype entry inhibition, cell reporter. Potency, µM (titrated, usually from 37.9 µM), usual class: inhibitors. 1.2% of 300,000 active; calls by dose curve; tested in HEK293 cells; further: nearly all actives have a fitted effect of over 50% in size
Vaccinia Venus: qHTS for Stage-Specific Inhibitors of Vaccinia Orthopoxvirus: Venus Reporter Primary qHTS | Potency, µM (titrated, usually from 36.5 µM), usual class: inhibitors | AID 720580, 2013 | 0.46% of 330,000 active | Vaccinia virus Venus reporter expression, fluorescence; calls by dose curve; tested in A549 cells; further: nearly all actives have a fitted effect of over 30% in size
Of the large screens only hits and unclear results are named; the others gave an inactive call. Only some compounds are listed: those with a hit (about 7.8% of all), similar ones and a draw of the others.

Cc1nc2cccnc2n1-c1cccc(C(=O)NCc2cccc(Cl)c2)c1	HCMV inh active, Vaccinia Venus inconclusive (no result: Marburg entry inh, HCV inhibitor)
O=C(NCc1ccccc1Cl)C(=O)NCC(c1cccs1)S(=O)(=O)c1cccs1 (centres undefined)	HCMV inh -62, Lassa entry inh inconclusive (no result: Marburg entry inh, HCV inhibitor)
CCc1c(C)sc(NC(=O)c2cc(-c3ccc(O)cc3)on2)c1C#N	HCMV inh -61, HCV inhibitor inconclusive (no result: Marburg entry inh, Lassa entry inh)
Cc1sc2nc(CN(Cc3cccs3)C(=O)NC3CCCCC3)[nH]c(=O)c2c1C	Marburg entry inh inconclusive, HCV inhibitor 11.2µM, Lassa entry inh inconclusive, Vaccinia Venus inconclusive
CCOc1ccc(-c2cc3nc(C4CCN(C(=O)OC(C)(C)C)CC4)c(C(=O)Nc4ccc(C)c(F)c4)cn3n2)cc1	Marburg entry inh inconclusive, HCMV inh -93.1 (no result: HCV inhibitor)
CC(NC(=O)c1cc(Br)ccc1Br)c1ccccc1 (centres undefined)	none (no result: VACV mCherry inh, Marburg entry inh, HCV inhibitor, Lassa entry inh, Vaccinia Venus)
COC(=O)c1cccnc1-n1c(=O)c2cccnc2n(CC(=O)Nc2ccccc2F)c1=O	none (no result: HCV inhibitor)
CN(C)c1ccc(NC(=O)c2cnsn2)cc1	Marburg entry inh inconclusive, Lassa entry inh 7.08µM
O=C(c1ccco1)N1CCN(c2ncnc3scc(-c4ccc(F)cc4)c23)CC1	Marburg entry inh inconclusive, HCV inhibitor inconclusive, Lassa entry inh inconclusive
CCOc1ncccc1C(=O)Nc1ccc(S(=O)(=O)NC2=NCCCCC2)cc1	none
COc1ccc2c(c1)[C@@H](NC(=O)c1c(C)noc1C)[C@H](C)[C@@H](c1ccccc1)N2C(=O)NC(C)C	none (no result: VACV mCherry inh, Marburg entry inh, HCV inhibitor, Lassa entry inh, Vaccinia Venus)
CCc1ccc2c(c1)NC(=O)C2(C)Cc1ccccc1C#N (centres undefined)	none (no result: Marburg entry inh, HCV inhibitor, Lassa entry inh)
CCN(C(=O)CCS(=O)(=O)c1cc2c(cc1C)NC(=O)CO2)c1cccc(C)c1	HCMV inh -102.9 (no result: Marburg entry inh, HCV inhibitor)
N/C(=N\c1nc(CSc2ccc(Cl)cc2)cc(=O)[nH]1)Nc1cccc2ccccc12	Marburg entry inh inconclusive, HCMV inh -73
COc1cccc(CSc2nc3ccccc3cc2C=O)c1	Marburg entry inh inconclusive, HCMV inh -99.9, Lassa entry inh inconclusive, Vaccinia Venus inconclusive (no result: VACV mCherry inh)
Cc1ccc(/C=C/C(=O)c2ccccc(=O)c2O)c(C)c1	VACV mCherry inh inconclusive, Marburg entry inh inconclusive, HCMV inh -82, HCV inhibitor inconclusive, Lassa entry inh inconclusive, Vaccinia Venus inconclusive
CCOC(=O)c1c(C)[nH]c(C)c1C(=O)COC(=O)c1cccc(S(=O)(=O)NC)c1	none
O=Nc1c(-c2c(O)[nH]c3cc(Br)ccc23)[nH]c2ccccc12	VACV mCherry inh inconclusive, Marburg entry inh inconclusive, HCMV inh -68, HCV inhibitor 5.6µM, Lassa entry inh inconclusive
O=c1c(Cl)c(Cl)cnn1-c1ccccc1	Marburg entry inh 26µM, HCMV inh -100, HCV inhibitor 4µM, Lassa entry inh inconclusive (no result: VACV mCherry inh, Vaccinia Venus)
CCN1CCCC1CNC(=O)c1ccc2c(c1)NC(=O)/C(=C\c1ccccc1Cl)S2 (centres undefined)	HCMV inh -63 (no result: Marburg entry inh, HCV inhibitor, Lassa entry inh)
CCOC(=O)N1CCC(NC(=O)C2CCCN(Cc3nc(-c4cccc(C)c4)oc3C)C2)CC1 (centres undefined)	Marburg entry inh inconclusive, HCMV inh -73, HCV inhibitor inconclusive, Lassa entry inh inconclusive
Cc1noc(-c2ccccc2)c1-c1ccccc1[N+](=O)[O-]	HCMV inh -100.5 (no result: VACV mCherry inh, Marburg entry inh, HCV inhibitor, Lassa entry inh, Vaccinia Venus)
Cc1ccc(Nc2nc(OC(C(F)(F)F)C(F)(F)F)nc(N3CCOCC3)n2)cc1	Marburg entry inh 1µM (no result: VACV mCherry inh)
Cc1cc(N2CCCCC2)n2nc(C)c(-c3ccccc3)c2n1	HCV inhibitor 1.58µM, Lassa entry inh inconclusive (no result: VACV mCherry inh)
CN(C(=O)CSc1cn(CC(=O)N2CCCC2)c2ccccc12)c1ccccc1	none (no result: Marburg entry inh, HCV inhibitor)
Cc1c(NC(=O)c2cc3ccccc3o2)cccc1-c1nc2ccccc2o1	none (no result: Marburg entry inh, HCV inhibitor)
Cc1cnc(C)c(-c2ccc(F)c3c2OC(CNC(=O)Cc2c(C)[nH]c4ccccc24)C3)n1 (centres undefined)	none (no result: Marburg entry inh, HCMV inh, HCV inhibitor, Lassa entry inh)
CN1C(=O)N(CC(=O)Nc2cccc(S(=O)(=O)N(C)c3ccccc3)c2)C(=O)C12CCCCC2	Marburg entry inh inconclusive, HCV inhibitor 3.98µM, Lassa entry inh inconclusive
O=C(Nc1ccc(Oc2ccc(NC(=O)Nc3ccccc3Cl)cc2)cc1)Nc1ccccc1Cl	Marburg entry inh inconclusive, HCMV inh -62, HCV inhibitor inconclusive, Lassa entry inh inconclusive
O=C(CSCc1cnn(-c2ccccc2)c1-n1cccc1)NCc1ccccc1F	HCMV inh -76 (no result: HCV inhibitor)
COC(=O)c1cc(=O)n(-c2ccccc2)c(=Nc2ccccc2)s1	VACV mCherry inh inconclusive, HCV inhibitor inconclusive, Vaccinia Venus 5µM
NC(=O)NC(=O)COC(=O)/C=C/c1cccc(Br)c1	none (no result: Marburg entry inh, Lassa entry inh)
O=C(Nc1ccc(N2CCN(C(=O)c3ccccc3)CC2)cc1)c1ccc2c(c1)OCO2	HCV inhibitor 22.4µM (no result: VACV mCherry inh, Vaccinia Venus)
CC(=O)Nc1ccc(N(CC(O)Cn2c3ccccc3c3ccccc32)S(=O)(=O)c2ccc(C)cc2)cc1 (centres undefined)	VACV mCherry inh inconclusive, Marburg entry inh inconclusive, HCV inhibitor inconclusive, Lassa entry inh 11.2µM, Vaccinia Venus inconclusive
CC(C)(O)/C=C/C(=O)[C@](C)(O)C1[C@H](O)C[C@@]2(C)C3CC=C4C(C[C@H](O)[C@@H](O)C4(C)C)[C@]3(C)C(=O)C[C@]12C (some centres undefined)	VACV mCherry inh inconclusive, HCV inhibitor inconclusive, Vaccinia Venus 1.6µM (no result: Marburg entry inh, HCMV inh, Lassa entry inh)
CCOC(=O)CSc1nc2ccccc2c(=O)n1CC	none
COC(=O)c1cc(=O)n(Cc2ccc(OC)c(OC)c2)c(=Nc2ccc(F)cc2)s1	HCV inhibitor 11µM (no result: Lassa entry inh)
CCOc1cc2sc(N3CCC(C(=O)Nc4ccc(CC)cc4)CC3)nc2cc1Br	Marburg entry inh inconclusive (no result: HCV inhibitor, Lassa entry inh)
O=C(c1n[nH]c2c1CCCC2)N1CCC(n2c(C3CCCO3)nc3ccccc32)CC1 (centres undefined)	none (no result: Marburg entry inh, HCMV inh, HCV inhibitor, Lassa entry inh)
CCC(=O)N1CCc2cc(CNS(=O)(=O)c3c(C)cc(C)cc3C)ccc21	none (no result: Marburg entry inh, HCV inhibitor)
Cc1nn2c(N3CCN(C4CCCC4)CC3)cc(C(C)(C)C)nc2c1-c1ccccc1	none (no result: VACV mCherry inh, Vaccinia Venus)
COc1ccc(C(=O)/C=C/Nc2cc(C)ccn2)cc1	Marburg entry inh 1.3µM, Lassa entry inh inconclusive
Cc1ccc(-c2csc(NC(=O)/C=C/c3cccs3)n2)cc1C	VACV mCherry inh inconclusive, Marburg entry inh inconclusive, HCV inhibitor 11µM
O=[N+]([O-])c1cccc(COc2ccc(CN3CCCCC3)cc2)c1	none (no result: Marburg entry inh, Lassa entry inh)
